Assay results published in PubChem BioAssay AID588397 (National Center for Advancing Translational Sciences (NCATS), 2011).
In all, about 1,300 compounds went through this assay and about 1,000 (77%) were called active. Inconclusive results (about 7%) are left out. Calls follow the shape of the dose curve; as a rule, active = well fitted inhibition curve with a large enough effect; inconclusive = small, poorly fitted or top-dose-only effect; inactive = no such curve, though single readings can be large or run the other way. The set was probably picked from earlier hits. This is one part of the list.

experiment: qHTS of small molecules that selectively kill Giardia lamblia: Hit Validation.;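 also: viability measured as ATP content by luminescence so killing lowers signal; nearly all actives have a fitted effect of over 65% in size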; details: Giardia lamblia trophozoite viability, dose-response; series mostly up to 38.3 µM; activity change, negative = killing: at the top concentration
Text: Giardia lamblia is a human pathogen afflicting impoverished nations, and the most common cause of outbreaks of diarrhea in the United States. Giardia has been classified by the CDC as a category B bioterrorism organism. The favored anti giardiasis drugs in the US are metronidazole or tinidazole, compounds that have undesirable side effects. Moreover, increasing resistance to drug regimes and recurrence are a concern. It is thus clear that alternative drug treatments are needed.
In a collaboration between the University of Maryland, College Park and the NIH Chemical Genomics Center, a bioluminescence Giardia viability assay based on the trophozoites' ATP content was developed. This assay is suitable for high throughput screening, and miniaturized the assay for compound screening in 1536-well plates. The goal of the project is to screen the Molecular Libraries Small Molecule Repository (MLSMR) for compounds that selectively kill Giardia trophozoites.
NIH Chemical Genomics Center [NCGC]
NIH Molecular Libraries Probe Centers Network [MLPCN]
Assay Submitter (PI): Osnat Herzberg, University of Maryland, College Park, MD.
1. Dispense 2 ul/well media
2. Dispense 23 nl/well compounds
3. Dispense 4 ul/well Giardia trophozoites at a concentration of 100 cells/well
4. Incubate 48 hrs at 37 deg C anaerobically
5. Dispense 4 ul/well ATPLite 1-Step Luminescence assay kit
6. Incubate 15-30 min at room temperature
7. Read luminescence signal on ViewLux plate reader
% is scaled to controls: 0 for no effect and ±100 for the full control effect; potency is read from the fitted curve at half-maximal effect.

SMILES | Potency | activity change, negative = killing
c1ccc(-c2cn3nc(-c4ccccc4)sc3n2)cc1 | 918 nM (active) | –
O=c1[nH][nH]c(-c2ccccc2)c1C=Nc1ccc(OC(F)(F)F)cc1 | – | -6.83% (inactive)
O=c1c(-c2cccc([N+](=O)[O-])c2)[n+]([O-])c2ccccc2n1O | 5160 nM (active) | –
O=C1CCCN1CCCN=c1c([N+](=O)[O-])nn(-c2ccc(Cl)cc2)n1O | 3650 nM (active) | –
CN(C)c1ccc(N=Nc2ccccc2C(=O)OCC(=O)N2CCCC2)cc1 | 1450 nM (active) | –
CC1(C)Oc2ccc3ccc(=O)oc3c2C(/C=N/O)C1=O (centres undefined) | – | 5.31% (inactive)
Cc1csc(NC(=O)CSc2nc3[nH]c(=O)cc(O)c3s2)n1 | 1030 nM (active) | –
O=[N+]([O-])c1cccn2cc(-c3ccc(Br)cc3)nc12 | 729 nM (active) | –
O=[n+]1c2c(n([O-])c3cc(Br)ccc31)CCCC2 | 2310 nM (active) | –
Cc1cccc(-n2nc([N+](=O)[O-])c(=NC3CCN(Cc4ccccc4)CC3)n2O)c1 | 729 nM (active) | –
O=C(c1ccc([N+](=O)[O-])o1)N1CCc2ccccc2C1 | 2900 nM (active) | –
O=C(Nc1ccc(N2CCN(Cc3ccccc3F)CC2)cc1)c1ccc([N+](=O)[O-])o1 | 1160 nM (active) | –
O=C(Nc1cccnc1)c1ccc([N+](=O)[O-])o1 | 1300 nM (active) | –
O=C(CN1C(=O)c2ccccc2S1(=O)=O)c1ccc2c(c1)OCCO2 | 2900 nM (active) | –
COCCn1c(C)cc(/C=C2\NC(=S)N(C)C2=O)c1C | – | -34.6% (inactive)
COc1ccc2cc3cc(C(=O)Nc4ccccc4N4CCN(C)CC4)oc3nc2c1 | 2050 nM (active) | –
O=C(Nc1ccccc1Cl)c1ccc([N+](=O)[O-])o1 | 1300 nM (active) | –
O=S(=O)(c1ccccc1)N1CCN(S(=O)(=O)c2ccccc2)CC1 | – | 7.64% (inactive)
COc1cc(/C=C(\NC(=O)c2ccccc2)C(=O)NCCO)c([N+](=O)[O-])cc1OC | – | 18.6% (inactive)
COc1ccc(C(=S)NC2CCCCC2)cc1 | 1030 nM (active) | –
CCOP(=O)(OCC)c1cccc(P(=O)(c2ccccc2)c2ccccc2)c1O | – | 3.15% (inactive)
CC(=O)N(/N=C/c1ccc([N+](=O)[O-])o1)c1nc2ccccc2c(=O)n1-c1ccccc1 | 1030 nM (active) | –
O=C(Nc1ccc(O)c2c(=O)cc(-c3ccccc3Cl)oc12)c1ccc(F)cc1 | – | -9.71% (inactive)

SMILES | Potency | activity change, negative = killing
CC1CC(C)C(=O)C(C(CC2CC(=O)NC(=O)C2)OC(=O)CC(=O)c2ccccc2)C1 (centres undefined) | 130 nM (active) | –
O=C(CSc1nnc(NC(=O)c2c(F)cccc2F)s1)Nc1ccc(F)cc1 | – | -33.4% (inactive)
C=CCn1c(C)cc(C(=O)COC(=O)c2n[nH]c(=O)c3ccccc23)c1C | 4600 nM (active) | –
Cc1cccc(NC(=O)N2CCN(Cc3ccc4c(c3)OCO4)CC2)c1C | – | -17.8% (inactive)
CC(C)OC(=O)Nc1ccc2c(c1)N(C(=O)N1CCN(C)CC1)c1ccccc1CC2 | 4100 nM (active) | –
N/C(=N\N=Cc1ccc2c(c1)OCO2)NN=Cc1ccc2c(c1)OCO2 | 4100 nM (active) | –
Cc1c(N=Nc2ccc(O)cc2)c(=O)n(-c2ccccc2)n1C | 5160 nM (active) | –
COc1ccc2c3n([n+]([O-])c2c1)CCN=C3c1ccc(Cl)cc1 | 579 nM (active) | –
Cc1cc(C)cc(NC(=O)Cn2c(=O)oc3cc(S(=O)(=O)N4CCC(C)CC4)ccc32)c1 | – | -17.3% (inactive)
CN(C(=O)c1ccc(F)c(S(=O)(=O)N2CCOCC2)c1)C1CCCCC1 | – | 9.08% (inactive)
COc1ccccc1NC(=O)C(=O)N/N=C/c1ccc([N+](=O)[O-])s1 | 2050 nM (active) | –
COc1cc(/C=C2\SC(=O)N(Cc3ccc(Cl)cc3)C2=O)cc([N+](=O)[O-])c1O | 1630 nM (active) | –
COc1cc2c(cc1OC)CN(Cc1cc(=O)oc3c(C)c(C)ccc13)CC2 | – | 5.4% (inactive)
O=[N+]([O-])c1ccc(CN2CCN(c3ccc(F)cc3)CC2)o1 | 1030 nM (active) | –
O=C(COc1cccnc1[N+](=O)[O-])Nc1ccc(Cl)cc1F | 1830 nM (active) | –
COc1ccc(S(=O)(=O)N2CCN(C(=O)c3ccc([N+](=O)[O-])o3)CC2)cc1 | 1300 nM (active) | –
Cn1c(=NC(=O)c2cnccn2)sc2ccccc21 | 5790 nM (active) | –
Cc1ccc(C2=NCCn3c2c2ccccc2[n+]3[O-])cc1 | 146 nM (active) | –
CCn1nnc(NC(=O)c2ccc([N+](=O)[O-])o2)n1 | 1450 nM (active) | –
Cc1ccc(CSc2nc3ccncc3[nH]2)cc1 | 259 nM (active) | –
COc1cc(NC(=O)c2ccc([N+](=O)[O-])o2)ccc1NC(=O)c1ccco1 | 579 nM (active) | –
Cc1oc2c(c1C(=O)O)C(=O)c1ccccc1C2=O | 3260 nM (active) | –
O=C(Nc1ccccc1N1CCOCC1)c1ccc([N+](=O)[O-])s1 | 2050 nM (active) | –

SMILES | Potency | activity change, negative = killing
[O-][n+]1c2ccccc2c2n1CCN=C2c1ccc(Cl)cc1 | 290 nM (active) | –
CC(OC(=O)c1ccc([N+](=O)[O-])s1)C(=O)NC1CCCCC1C (centres undefined) | 3650 nM (active) | –
O=C(NNC(=O)c1cc(-c2ccncc2)nc2ccccc12)c1ccccc1O | – | -14.2% (inactive)
O=C(NC(=S)Nc1ccc(CN2CCOCC2)cc1)c1ccc([N+](=O)[O-])cc1Cl | 4100 nM (active) | –
Cc1ccc(C)c(Sc2ccc(NC(=O)CCl)cc2)c1 | 918 nM (active) | –
COc1cc(/C=C2\SC(=O)N(c3ccc(Cl)cc3)C2=O)cc([N+](=O)[O-])c1O | 4100 nM (active) | –
CC(C)C(=O)NC(=S)Nc1ccc(S(=O)(=O)N2CCCC2)cc1 | – | -15.4% (inactive)
CCS(=O)(=O)CCn1c([N+](=O)[O-])cnc1C | 918 nM (active) | –
Cc1ccc(NC(=O)c2ccc([N+](=O)[O-])o2)c(C)c1 | 1300 nM (active) | –
COc1cc(N=Nc2c(C)n(C)n(-c3ccccc3)c2=O)ccc1N | 2310 nM (active) | –
Cc1c(NC2(C#N)CCCC2)c(=O)n(-c2ccccc2)n1C | – | -13.8% (inactive)
COc1cc(/C=C2\SC(=O)N(Cc3ccc(F)cc3)C2=O)cc([N+](=O)[O-])c1O | 1830 nM (active) | –
CCC1=C(OC(=O)N(CC)CC)N2C(=O)OC(=NCC(=O)OC)[C@]2(C)[C@H]2C1=CC[C@H]1C(=O)N(CC)C(=O)[C@H]12 | – | -6.74% (inactive)
COc1ccc(C(=O)COC(=O)c2ccccc2NS(=O)(=O)c2ccc(O)c([N+](=O)[O-])c2)cc1 | 1450 nM (active) | –
Clc1ccc2c(N/N=C/c3ccccc3Br)ccnc2c1 | 1630 nM (active) | –
O=c1c([N+](=O)[O-])cccn1Cc1ccc(F)cc1Cl | 2310 nM (active) | –
CCOC(=O)N1CCN(C(=O)c2ccc(Cl)c(NC(=O)c3cccs3)c2)CC1 | – | 19.9% (inactive)
Cc1c(Cl)cccc1N=c1c([N+](=O)[O-])nn(-c2ccccc2)n1O | 516 nM (active) | –
O=[N+]([O-])/C(Cl)=C(/NCCO)C(Cl)=C(Cl)Cl | 259 nM (active) | –
CCN(CC)CC(=O)Nc1c(C)cccc1C | – | 2.88% (inactive)
CCCCCN=Cc1c(C)[nH]n(-c2nc3ccccc3s2)c1=O | 3260 nM (active) | –
CCCC(=O)NC(=S)NNC(=O)c1ccc([N+](=O)[O-])cc1 | 410 nM (active) | –
COc1cc2nc(N3CCCN(C)CC3)nc(NC3CCCCC3)c2cc1OC | 650 nM (active) | –

SMILES | Potency | activity change, negative = killing
COc1ccc(CN2C(=O)C(CC(C)C)Nc3ncnc(N4CCCCC4)c32)cc1 (centres undefined) | – | 3.69% (inactive)
COc1ccc(NS(=O)(=O)c2cc(NC(=O)c3ccc(=O)[nH]c3)ccc2C)cc1 | – | 7.37% (inactive)
O=[N+]([O-])c1cccc(COc2ccccc2CN2CCCC2)c1 | – | -3.87% (inactive)
Cc1cccc(-n2nc([N+](=O)[O-])c(=NCc3cccnc3)n2O)c1 | 4100 nM (active) | –
CC1CC(C)C(=NNC(N)=O)C(C(O)CC2CCC(=O)NC2=O)C1 (centres undefined) | 163 nM (active) | –
O=C(N/N=C/c1ccc([N+](=O)[O-])o1)C(O)c1ccccc1 (centres undefined) | 4100 nM (active) | –
O=[N+]([O-])c1ccc(N2CCN(CCO)CC2)c2ncccc12 | 1450 nM (active) | –
O=C(NC1CCCC(C(F)(F)F)C1)c1ccc([N+](=O)[O-])o1 (centres undefined) | 1450 nM (active) | –
CCn1c(CCNC(=O)c2ccc(F)cc2)nc2ccccc21 | – | 1.8% (inactive)
O=C(NCC(c1ccc(F)cc1)N1CCOCC1)c1ccc([N+](=O)[O-])o1 (centres undefined) | 1300 nM (active) | –
O=C(Cc1ccc(Br)cc1)Nc1ncc([N+](=O)[O-])s1 | 230 nM (active) | –
CN(C)CCCN=c1cc(-c2ccccc2)oc2ccc(Cl)cc12 | 579 nM (active) | –
CCOC(=O)c1cc([N+](=O)[O-])sc1NC(=O)CC | 1030 nM (active) | –
Cc1cc(C(=O)COc2cccnc2[N+](=O)[O-])c(C)n1Cc1cccs1 | 1030 nM (active) | –
Cc1ccc(NC(=O)Cn2cnc([N+](=O)[O-])c2)cc1C | 8180 nM (active) | –
COc1ccc(CC(=O)NCC(=O)Nc2ccccc2Br)cc1 | – | -17.5% (inactive)
O=C(O)CCCCCNS(=O)(=O)c1cccc2c1C(=O)c1ccccc1C2=O | 3650 nM (active) | –
CC(NC(=O)c1ccc(N(C)C)c([N+](=O)[O-])c1)c1ccc(-n2ccnc2)cc1 (centres undefined) | 4600 nM (active) | –
Cc1nc(C)c(C(=O)Nc2ncc([N+](=O)[O-])s2)o1 | 1160 nM (active) | –
O=[N+]([O-])c1nn(-c2ccc3c(c2)OCCO3)n(O)c1=NC1CCCC1 | 3650 nM (active) | –
